# According to PubChem BioAssay AID1850 (Southern Research Specialized Biocontainment Screening …, 2009):
# In all, about 310,000 compounds went through this assay and about 1,000 (0.32%) were called active. These entries were drawn from the full list. Measured potencies and affinities stand elsewhere. Values without a mark were called inactive. The rule behind the calls is not given here.
# Assay: Inhibition of PhoP regulon, Salmonella typhi GFP reporter cells, confirmation, 4 h (AID 1850);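 note: 0% = induced wells with vehicle and 100% = uninduced wells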
# Conditions: Salmonella Typhi PhoP-promoter GFP reporter, fluorescence, at 50 µM, stronger effect = higher value
row,Structure (SMILES),inhibition
1,COc1ccc(NC(=O)CN2C(=O)c3cccc4cccc2c34)cc1OC,-7.56%
2,O=C(Cn1cc(C(F)(F)F)cc(Cl)c1=O)NCc1ccc(Cl)cc1,-1.19%
3,CCCCOC(=O)c1ccc(-c2ccc(/C=N/NC(=S)NCC)o2)cc1,-7.32%
4,O=[N+]([O-])c1ccc(/C([O-])=C(/C(=S)NCc2ccco2)[n+]2ccccc2)cc1,13.8%
5,O=C(NC1CCN(Cc2ccccc2)CC1)C1CCN(S(=O)(=O)c2ccccc2)CC1,5.66%
6,Clc1ccc(-c2csc(N3CCc4ccccc4C3)n2)cc1,5.55%
7,CC(C)CN=CC1=C(O)c2ccccc2C1=O,5.42%
8,CC(C)(C)CN1CCN(Cc2cc3ccccc3[nH]2)CC1CCO (stereo unspecified),2.46%
9,Cc1cc(C)n(C(=O)Cn2nc([N+](=O)[O-])cc2C)n1,-5.88%
10,O=C1CSC(c2cccc([N+](=O)[O-])c2)N1c1ccccc1 (stereo unspecified),0.65%
11,Clc1ccccc1OCCCCN1CCCCC1,-2.94%
12,CN1CCCC(CC2Oc3ccccc3Sc3ccccc32)C1 (stereo unspecified),11.3%
13,OCCC1CN(Cc2cccc3c2OCO3)CCN1C1CCCCC1 (stereo unspecified),-4.26%
14,Cc1ccc(S(=O)(=O)N(C)C(=O)NC(=O)NS(=O)(=O)c2ccccc2)cc1,-5.97%
15,CCC(=O)/C=C1\Sc2ccc(OC)cc2N1CCO,-12.9%
16,CCC(/C=C1\Sc2ccc(OC)cc2N1CC)=C\c1sc2ccc(OC)cc2[n+]1CCCS(=O)(=O)[O-],-7.82%
17,COc1ccc(/C=N/Nc2nc(C)cc(-c3ccccc3)n2)cc1OC,-1.16%
18,COc1ccc(-c2ccc(=O)n(Cc3cccc(Cl)c3)n2)cc1,-10.8%
19,Cc1cc(C)nc(/N=C(\N)Nc2cc([N+](=O)[O-])ccc2C)n1,-1.74%
20,CCC(=O)Nc1ccc(N/C(N)=N/c2nc(C)cc(C)n2)cc1,-8.68%
21,COc1ccc(C)cc1N/C(N)=N/c1nc(C)cc(C)n1,-5.2%
22,Cc1ccc(N/C(N)=N/c2nc(C)cc(C)n2)cc1,-9.13%
23,O=C(NCCF)C1Nc2ccc(OC(F)(F)F)cc2C2C=CCC12 (stereo unspecified),9.88%
24,C=CCN(C(=O)c1csnn1)C(C(=O)NCc1ccccc1)c1c(F)cccc1Cl (stereo unspecified),-1.14%
25,CN(CC(=O)N1CCN(c2cccc(Cl)c2)CC1)S(=O)(=O)c1cccs1,2.82%
26,CCOC(=O)C(C)NC(=O)CCc1nnc2ccc(N3CCCCC3)nn12 (stereo unspecified),1.43%
